Where “and” joins values, the source holds several entries; their conditions need not be identical. Equal values may be shown once. Records with an inconclusive call do not appear. A call without a number means that no potency is given here. Where a structure was tested more than once in an assay, its records may differ in their call. Calls of active or inactive are those of the source. Unless noted, calls follow the shape of the dose curve; as a rule, active = well fitted curve in the direction sought with a large enough effect; inconclusive = small, poorly fitted or top-dose-only effect, or another doubt; inactive = no such curve, though single readings can be large; an effect the other way counts as inactive or inconclusive.
Experiments:
[1] = molecular target: Cytochrome P450 1A2 (Homo sapiens) (UniProt P05177); assay: p450-cyp1a2 (AID 410; calls by dose curve; also: potency is read from the fitted curve at half-maximal effect); conditions: recombinant CYP1A2, luciferin-ME demethylation, luminescence; series mostly up to 57 µM
Chain of Cytochrome P450 1A2 (Homo sapiens) (P05177 whole entry, looked up): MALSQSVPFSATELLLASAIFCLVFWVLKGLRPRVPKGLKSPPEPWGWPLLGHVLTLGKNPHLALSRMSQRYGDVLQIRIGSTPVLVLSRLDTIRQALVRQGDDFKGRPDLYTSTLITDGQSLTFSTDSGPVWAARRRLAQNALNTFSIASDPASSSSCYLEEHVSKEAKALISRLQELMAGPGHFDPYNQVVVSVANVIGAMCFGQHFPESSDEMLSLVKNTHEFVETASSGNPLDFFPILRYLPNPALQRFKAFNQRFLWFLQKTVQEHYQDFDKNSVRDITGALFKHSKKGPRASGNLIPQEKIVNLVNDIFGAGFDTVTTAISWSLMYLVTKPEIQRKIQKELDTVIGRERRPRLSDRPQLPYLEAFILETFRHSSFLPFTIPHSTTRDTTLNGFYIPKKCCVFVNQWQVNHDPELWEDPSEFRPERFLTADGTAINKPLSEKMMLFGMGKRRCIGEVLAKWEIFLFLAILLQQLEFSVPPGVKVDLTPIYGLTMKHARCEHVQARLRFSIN
Outline: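 Luminescent demethylation readout: Luciferin-ME (100uM, equal to Km) turned over by 20nM CYP1A2 for 60 min at room temperature after NADPH regeneration addition, following 10 min compound preincubation. Normalization used 57 uM furafylline as full inhibition.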

[2] = molecular target: Glucocorticoid receptor (Homo sapiens) (UniProt P04150); assay: GR-GFP Redistribution (AID 450;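 active = compounds whose dose series gives a full or clear partial fitted curve of increased nuclear translocation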; also: potency is read from the fitted curve at half-maximal effect); conditions: U2OS GR-GFP nuclear translocation, laser cytometry, 2 h
Chain of Glucocorticoid receptor (Homo sapiens) (P04150 whole entry, looked up, the tested form may be a part): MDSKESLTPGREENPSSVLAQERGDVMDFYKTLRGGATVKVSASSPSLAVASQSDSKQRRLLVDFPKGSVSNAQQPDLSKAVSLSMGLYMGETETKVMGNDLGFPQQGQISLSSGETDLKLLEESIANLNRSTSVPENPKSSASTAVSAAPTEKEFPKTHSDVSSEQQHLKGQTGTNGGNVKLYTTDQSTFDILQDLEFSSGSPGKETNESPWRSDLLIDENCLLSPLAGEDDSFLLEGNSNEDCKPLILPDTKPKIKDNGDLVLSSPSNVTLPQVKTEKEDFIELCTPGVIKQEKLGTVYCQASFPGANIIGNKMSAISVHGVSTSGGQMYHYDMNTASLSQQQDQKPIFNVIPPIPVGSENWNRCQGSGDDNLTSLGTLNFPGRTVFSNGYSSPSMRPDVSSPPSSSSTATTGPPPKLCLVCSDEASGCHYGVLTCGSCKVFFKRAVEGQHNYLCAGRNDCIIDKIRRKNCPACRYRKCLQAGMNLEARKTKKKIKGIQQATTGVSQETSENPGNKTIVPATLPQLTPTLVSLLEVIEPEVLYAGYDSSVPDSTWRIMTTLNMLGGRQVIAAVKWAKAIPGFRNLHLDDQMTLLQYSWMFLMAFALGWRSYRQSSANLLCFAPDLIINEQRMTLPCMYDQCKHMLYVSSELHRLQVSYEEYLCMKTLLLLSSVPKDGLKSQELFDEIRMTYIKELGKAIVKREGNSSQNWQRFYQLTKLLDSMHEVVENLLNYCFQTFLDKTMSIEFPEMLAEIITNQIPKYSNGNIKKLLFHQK

[3] = molecular target: Glucocorticoid receptor (Homo sapiens) (UniProt P04150); assay: GR-EFC Redistribution (AID 451; calls by dose curve; also: potency is read from the fitted curve at half-maximal effect); conditions: CHO-K1 GR-EFC translocation, beta-gal luminescence, 2 h
Outline: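 CHO-K1 cells expressing nuclear EA and GR-ED fragments of b-gal; compounds titrated up to 46 uM final, 2 h at 37 C. GR nuclear translocation read as complemented b-gal luminescence after 1 h RT detection.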

[4] = molecular target: Mitogen-activated protein kinase 10 (Mus musculus) (UniProt Q61831); assay: JNK3 AlphaScreen Assay (AID 530; active = well fitted curve in either direction with a large enough effect, not every such curve was filed as active;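 also: kinase came from lysate of stimulated human HepG2 cells; signal reports phosphorylation of biotinylated GST-cJun 1-79 at Ser73 with 10 µM ATP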); conditions: JNK3 lysate, c-Jun phosphorylation; series mostly up to 57.1 µM
Outline: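 Activity was read by AlphaScreen after JNK3-containing HepG2 lysate (cytokine pre-activated) phosphorylated biotinylated GST-cJun with 10 uM ATP at room temperature. Phospho-Ser73 cJun antibody with Protein-A acceptor beads provided detection.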

[5] = molecular target: 3',5'-cyclic-AMP phosphodiesterase 4B (Homo sapiens) (UniProt Q07343); assay: qHTS Assay for Inhibitors of PDE-IV (AID 607; active = well fitted activation curve with a large enough effect in the main read-out, with a control signal flat, not every such curve was filed as active); conditions: HEK293 ACTOne CNG channel cells, membrane potential fluorescence; series mostly up to 22.9 µM
Chain of 3',5'-cyclic-AMP phosphodiesterase 4B (Homo sapiens) (Q07343 whole entry, looked up): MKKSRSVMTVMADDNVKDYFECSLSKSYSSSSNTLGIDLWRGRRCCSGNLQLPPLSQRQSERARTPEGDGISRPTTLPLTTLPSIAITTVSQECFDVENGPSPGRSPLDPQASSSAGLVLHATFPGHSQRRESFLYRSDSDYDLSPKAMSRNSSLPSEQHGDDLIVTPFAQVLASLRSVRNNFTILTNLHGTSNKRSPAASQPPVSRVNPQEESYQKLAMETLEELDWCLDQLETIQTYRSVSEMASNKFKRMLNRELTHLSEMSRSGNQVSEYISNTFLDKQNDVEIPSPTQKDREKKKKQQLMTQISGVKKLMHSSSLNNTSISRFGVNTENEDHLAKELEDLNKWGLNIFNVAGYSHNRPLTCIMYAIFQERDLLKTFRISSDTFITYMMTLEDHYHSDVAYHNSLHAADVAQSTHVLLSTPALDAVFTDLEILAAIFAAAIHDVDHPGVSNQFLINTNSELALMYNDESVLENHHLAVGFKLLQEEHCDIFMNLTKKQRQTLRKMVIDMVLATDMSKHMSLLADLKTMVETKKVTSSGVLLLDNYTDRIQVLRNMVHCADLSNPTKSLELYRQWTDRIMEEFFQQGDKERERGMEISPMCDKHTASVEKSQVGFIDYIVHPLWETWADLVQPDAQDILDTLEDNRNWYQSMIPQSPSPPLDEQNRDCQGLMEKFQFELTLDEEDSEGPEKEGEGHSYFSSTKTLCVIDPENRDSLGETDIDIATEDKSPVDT
Outline: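 ACTOne HEK293 cells carry a modified cAMP-gated CNG channel and express endogenous PDE4; plated 1000 cells/well, compounds up to 22.9 uM final. Membrane-potential dye fluorescence (ex 535/em 590) was read; parental cells received 10 uM forskolin + 100 uM RO 20-1724.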

[6] = qHTS Assay for Lipid Storage Modulators (AID 1519; calls by dose curve); conditions: Drosophila S3 cells, BODIPY lipid droplet/cell ratio, laser cytometry, cells loaded with oleic acid
Outline: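 Cells seeded at 5,000 per well were treated with compounds over a concentration series and loaded with oleic acid (400 uM, as added). Lipid droplet fluorescence (488 nm excitation, 500-530 nm channel) was read by laser-scanning cytometry and normalized to 20 uM Triacsin C.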

[7] = molecular target: Ubiquitin carboxyl-terminal hydrolase 1 (Homo sapiens) (UniProt O94782); assay: Inhibitors of USP1/UAF1: Pilot qHTS (AID 504865); conditions: purified USP1/UAF1, Ub-rhodamine cleavage fluorescence; series mostly up to 114 µM;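 also: rhodamine fluorescence freed from ubiquitin-rhodamine substrate followed over time; top concentration of the series differs between compounds; nearly all actives have a fitted effect of over 35% in size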
Outline: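 USP1/UAF1 complex at 1 nM preincubated 15 min at room temperature with compound, then Ub-Rho substrate added at 150 nM final. Fluorescence (480/540 nm) read kinetically in 50 mM HEPES pH 7.8, 0.5 mM EDTA, 1 mM TCEP, 0.1 mg/ml BSA, 0.01% Tween-20.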

[8] = molecular target: DNA dC->dU-editing enzyme APOBEC-3G (Homo sapiens) (UniProt Q9HC16); assay: qHTS for inhibitors of Vif-A3G interactions: Validation (AID 588379); conditions: Vif-A3G protein interaction assay; series mostly up to 46.1 µM
Chain of DNA dC->dU-editing enzyme APOBEC-3G (Homo sapiens) (Q9HC16 whole entry, looked up): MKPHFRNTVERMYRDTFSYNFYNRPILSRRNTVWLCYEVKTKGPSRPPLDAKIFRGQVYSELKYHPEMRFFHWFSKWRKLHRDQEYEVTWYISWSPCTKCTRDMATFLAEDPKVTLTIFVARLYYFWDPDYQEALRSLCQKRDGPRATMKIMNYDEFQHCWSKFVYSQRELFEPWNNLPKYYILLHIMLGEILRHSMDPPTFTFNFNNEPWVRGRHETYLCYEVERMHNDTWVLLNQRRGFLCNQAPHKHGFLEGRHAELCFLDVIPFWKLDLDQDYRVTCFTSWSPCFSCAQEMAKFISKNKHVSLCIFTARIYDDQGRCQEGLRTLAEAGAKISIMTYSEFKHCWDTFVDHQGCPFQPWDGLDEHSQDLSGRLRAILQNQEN
Outline: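 Yellow fluorescence (Ex 488, Em 500-530) of Vif-coexpressing HeLa A3G-eYFP cells, scanned by Acumen cytometer, reports blocked A3G degradation. Cells plated at 700/well overnight at 37 deg C before compound addition, then a further overnight compound incubation at 37 deg C.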

[9] = test system: Zika virus NS2B-NS3 protease; assay: Primary screen GU AMC qHTS for Zika virus inhibitors (AID 1347154); conditions: Zika NS2B-NS3 unlinked protease, AMC fluorogenic substrate; series mostly up to 54.1 µM; also: nearly all actives have a fitted effect of over 70% in size
Outline: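 Unlinked Zika NS2B hydrophilic domain–NS3 protease complex at 25 nM in 10 mM Tris-HCl pH 8.0, 0.01% Tween 20, with an AMC peptide substrate. Fluorescence change (340/450 nm) over 15 min at room temperature, normalized to controls, fitted to 4-parameter Hill.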

[10] = Primary qHTS for small molecule stabilizers of the endoplasmic reticulum resident proteome: Secreted ER Calcium Modulated Protein (SERCaMP) assay (AID 1508630); conditions: SH-SY5Y GLuc-SERCaMP (Gaussia luciferase released on ER calcium loss) secretion, thapsigargin, luminescence; series mostly up to 38.4 µM
Outline: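 The SH-SY5Y reporter protocol was run at 3 concentrations up to 38.3 uM (primary) or 11 concentrations (follow-up): 16 h compound, 100 nM thapsigargin for 4 h, then extracellular luciferase luminescence.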

[11] = AP1 Signaling Pathway (AID 357; active = well fitted curve in either direction with a large enough effect, not every such curve was filed as active;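 also: ME-180 reporter cells stimulated with EGF at its EC50 level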); conditions: ME-180 (cervical carcinoma) AP-1-bla reporter, EGF-induced, beta-lactamase ratio, 5 h
Outline: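 A ratiometric CCF4 readout (405 nm excitation; 460 and 530 nm emission) quantified AP-1-driven beta-lactamase in ME-180 cells after 5 h with compound and EC50 EGF; AC50 values were derived for activators and inhibitors.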

[12] = NFAT Signaling Pathway (AID 444; active = well fitted curve in either direction with a large enough effect, not every such curve was filed as active;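 also: carbachol stimulus at about its EC50 of 1 µM final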); conditions: Jurkat NFAT-bla M1, carbachol, beta-lactamase ratio, 5 h; at 38 µM (top of the series)
Outline: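 Jurkat cells with NFAT-driven β-lactamase reporter and co-expressed M1 receptor, stimulated with carbachol (final 1 uM, ~EC50), compound titration, 5 h at 37 °C. CCF4 loaded 1 h at RT; 460/530 nm ratio gave %activity and AC50.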

[13] = molecular target: Guanine nucleotide-binding protein G(i) subunit alpha-1 (Homo sapiens) (UniProt P63096); assay: qHTS Assay for Inhibitors of RGS12 GoLoco Motif Activity (Green Fluorophore) (AID 879); conditions: Galphai1/FITC-RGS12 GoLoco peptide, fluorescence polarization; series mostly up to 57.1 µM;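 also: negative values mean loss of peptide binding seen as reduced polarization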
Chain of Guanine nucleotide-binding protein G(i) subunit alpha-1 (Homo sapiens) (P63096 whole entry, looked up): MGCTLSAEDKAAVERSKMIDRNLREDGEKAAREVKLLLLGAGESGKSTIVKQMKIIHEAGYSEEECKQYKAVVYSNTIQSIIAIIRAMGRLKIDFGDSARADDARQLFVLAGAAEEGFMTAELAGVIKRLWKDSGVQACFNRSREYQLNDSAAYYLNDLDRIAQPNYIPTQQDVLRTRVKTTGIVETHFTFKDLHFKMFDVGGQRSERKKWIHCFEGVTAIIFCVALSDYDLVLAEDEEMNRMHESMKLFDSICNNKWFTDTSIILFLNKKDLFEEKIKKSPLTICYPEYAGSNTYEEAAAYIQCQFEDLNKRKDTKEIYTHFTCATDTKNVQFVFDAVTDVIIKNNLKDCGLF
Outline: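 A drop in FITC polarization marked displacement of the FITC-tagged RGS12 GoLoco peptide (10 nM) from Gαi1 (50 nM). Compounds were incubated 10 min at room temperature in Tris pH 7.5 buffer containing 150 mM NaCl, 0.1 mM GDP and 0.05% NP40; unlabeled peptide titration served as control.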

[14] = molecular target: Cytochrome P450 3A4 (Homo sapiens) (UniProt P08684); assay: qHTS Assay for Activators of Cytochrome P450 3A4 (AID 885); conditions: recombinant CYP3A4, Luciferin-PPXE luminescence, 60 min; series mostly up to 57.1 µM; also: nearly all actives have a fitted effect of over 65% in size
Chain of Cytochrome P450 3A4 (Homo sapiens) (P08684 whole entry, looked up): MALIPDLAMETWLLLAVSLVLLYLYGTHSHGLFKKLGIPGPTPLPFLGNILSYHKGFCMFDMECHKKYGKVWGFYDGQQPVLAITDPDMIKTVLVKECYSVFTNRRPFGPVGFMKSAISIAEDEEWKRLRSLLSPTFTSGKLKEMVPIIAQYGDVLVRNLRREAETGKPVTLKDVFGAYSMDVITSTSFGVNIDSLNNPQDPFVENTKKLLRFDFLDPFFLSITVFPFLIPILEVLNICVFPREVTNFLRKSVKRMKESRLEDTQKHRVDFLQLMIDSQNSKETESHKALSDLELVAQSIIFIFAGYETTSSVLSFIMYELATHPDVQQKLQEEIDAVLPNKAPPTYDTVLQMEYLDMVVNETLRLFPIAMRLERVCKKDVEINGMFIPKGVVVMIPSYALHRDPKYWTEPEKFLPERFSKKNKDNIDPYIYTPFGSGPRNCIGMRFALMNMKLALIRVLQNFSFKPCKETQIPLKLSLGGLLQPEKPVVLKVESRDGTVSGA
Outline: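 CYP3A4 activity: Luciferin-PPXE O-dealkylation, 25uM substrate, 200mM KPO4, RT throughout. Read-out is luciferase luminescence; higher values reflect activation.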

[15] = molecular target: Cytochrome P450 2D6 (Homo sapiens) (UniProt P10635); assay: qHTS Assay for Inhibitors and Substrates of Cytochrome P450 2D6 (AID 891); conditions: recombinant CYP2D6, luciferin-ME EGE luminescence; series mostly up to 57.1 µM; also: nearly all actives have a fitted effect of over 60% in size; also: potency is read from the fitted curve at half-maximal effect;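 as to activity change, negative = inhibition: luciferin methyl ether substrate demethylated by CYP2D6 with NADPH regeneration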
Chain of Cytochrome P450 2D6 (Homo sapiens) (P10635 whole entry, looked up): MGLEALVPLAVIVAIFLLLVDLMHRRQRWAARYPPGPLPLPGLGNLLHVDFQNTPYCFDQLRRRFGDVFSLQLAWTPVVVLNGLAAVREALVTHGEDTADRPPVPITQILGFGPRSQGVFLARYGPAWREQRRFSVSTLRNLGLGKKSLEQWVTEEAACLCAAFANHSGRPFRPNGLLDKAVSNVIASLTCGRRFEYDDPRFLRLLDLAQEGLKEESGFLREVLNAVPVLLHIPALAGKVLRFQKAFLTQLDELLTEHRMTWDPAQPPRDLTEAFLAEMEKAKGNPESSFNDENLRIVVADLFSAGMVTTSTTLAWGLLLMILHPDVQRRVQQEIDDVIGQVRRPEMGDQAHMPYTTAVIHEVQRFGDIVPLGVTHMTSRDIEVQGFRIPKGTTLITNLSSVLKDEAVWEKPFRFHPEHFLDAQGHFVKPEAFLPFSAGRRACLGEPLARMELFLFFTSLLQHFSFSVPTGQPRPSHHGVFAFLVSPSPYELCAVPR
Outline: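 Luminescent read-out of luciferin formed by 5 nM human CYP2D6 demethylating 30 uM Luciferin-ME EGE (Km level) over 60 min at room temperature after NADPH regeneration addition. Data normalized to full inhibition by 1.43 uM quinidine.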

[16] = molecular target: Cytochrome P450 2C19 (Homo sapiens) (UniProt P33261); assay: qHTS Assay for Inhibitors and Substrates of Cytochrome P450 2C19 (AID 899); conditions: recombinant CYP2C19, luciferin-H EGE luminescence; series mostly up to 57.1 µM; also: nearly all actives have a fitted effect of over 60% in size; also: potency is read from the fitted curve at half-maximal effect
Chain of Cytochrome P450 2C19 (Homo sapiens) (P33261 whole entry, looked up): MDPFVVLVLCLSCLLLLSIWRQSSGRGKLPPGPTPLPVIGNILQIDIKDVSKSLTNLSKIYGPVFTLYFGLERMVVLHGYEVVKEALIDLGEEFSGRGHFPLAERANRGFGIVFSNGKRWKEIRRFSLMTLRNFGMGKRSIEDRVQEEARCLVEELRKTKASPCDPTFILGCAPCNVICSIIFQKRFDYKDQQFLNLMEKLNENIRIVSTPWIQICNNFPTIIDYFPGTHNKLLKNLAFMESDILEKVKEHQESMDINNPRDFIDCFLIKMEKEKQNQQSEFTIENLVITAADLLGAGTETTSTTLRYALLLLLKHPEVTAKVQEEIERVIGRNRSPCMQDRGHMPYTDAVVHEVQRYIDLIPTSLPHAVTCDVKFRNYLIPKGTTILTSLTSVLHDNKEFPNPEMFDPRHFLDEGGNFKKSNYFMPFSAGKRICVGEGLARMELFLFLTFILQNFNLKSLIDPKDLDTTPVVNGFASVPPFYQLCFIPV
Outline: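 Luminescent read-out of luciferin formed from Luciferin-H EGE (10uM, equal to KM). Enzyme 5nM in 50mM KPO4; compound added, 10 min at 37C, then NADPH regenerating system for 60 min at 37C. Full inhibition defined by 57uM ketoconazole.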

[17] = molecular target: Pyruvate kinase (Leishmania mexicana) (UniProt Q27686); assay: qHTS Validation Assay for Inhibitors of Leishmania Mexicana Pyruvate Kinase (AID 945); conditions: purified L. mexicana pyruvate kinase, enzyme activity, E451W mutant enzyme; series mostly up to 57.5 µM
Outline: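 The enzyme is a highly purified E451W mutant of LmPYK used at 0.2 nM. It converts 0.5 mM PEP and 0.1 mM ADP over 1 h at room temperature; product ATP is quantified by luciferase luminescence relative to DMSO controls.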

[18] = molecular target: Alpha-galactosidase A (Homo sapiens) (UniProt P06280); assay: Counterscreen for Glucocerebrosidase Inhibitors: qHTS Assay for Human alpha-Galactosidase at pH 4.5 (AID 992); conditions: purified enzyme, fluorogenic substrate; series mostly up to 76.9 µM
Chain of Alpha-galactosidase A (Homo sapiens) (P06280 whole entry, looked up): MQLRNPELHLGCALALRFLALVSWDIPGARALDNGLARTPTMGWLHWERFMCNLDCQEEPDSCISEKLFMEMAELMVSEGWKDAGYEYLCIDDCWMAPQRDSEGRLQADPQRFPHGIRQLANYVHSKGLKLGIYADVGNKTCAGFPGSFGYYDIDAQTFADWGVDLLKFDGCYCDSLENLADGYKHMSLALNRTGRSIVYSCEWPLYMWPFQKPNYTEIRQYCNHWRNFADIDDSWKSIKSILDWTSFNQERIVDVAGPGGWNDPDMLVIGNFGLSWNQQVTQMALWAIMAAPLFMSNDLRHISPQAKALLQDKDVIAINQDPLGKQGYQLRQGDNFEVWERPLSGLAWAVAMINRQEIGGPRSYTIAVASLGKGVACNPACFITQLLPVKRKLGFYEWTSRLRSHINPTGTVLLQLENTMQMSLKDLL
Outline: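 Citrate buffer pH 4.5, Tween-20 0.005%. Enzyme 2 nM, substrate 80 uM, 20 min RT. Stop pH 10. Fluorescence Ex 365/Em 440. AC50 by Hill fit.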

[19] = molecular target: alpha-glucosidase (Oryza sativa, rice) (UniProt Q653V4); assay: Counterscreen for Glucocerebrosidase Inhibitors: qHTS Assay for Rice alpha-Glucosidase at pH 5.0 (AID 997); conditions: rice alpha-glucosidase enzyme activity; series mostly up to 76.9 µM
Outline: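 Endpoint fluorogenic assay at pH 5.0: compounds (0.7 nM to 77 uM) titrated against 4 nM rice enzyme and 400 uM 4-MU-alpha-glucoside for 20 min at room temperature; NaOH/glycine stop, read ex 365/em 440 nm, Hill-fitted AC50.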

[20] = measured here: cell count channel max response
[21] = measured here: lipid channel max response

## N[C@H](CCC(=O)NCC(=O)O)C(=O)O
[1]
  Potency: inactive
[2]
  Potency: > 46 µM (inactive)
[3]
  Potency: > 46 µM (inactive)
[4]
  Potency: inactive
[5]
  Potency: inactive
[6]; at 57.5 µM (top of the series)
  activity change, negative = inhibition: -2.27% (inactive)
[6]; [20]
  max response: 4.97%
[6]; [21]
  max response: 3.09%
[7]
  Potency: inactive
[8]
  Potency: inactive
[9]
  Potency: inactive
[10]
  Potency: inactive

## CCCCCCCCCCCCCCCC(=O)NC(C)C
[1]
  Potency: inactive
[2]
  Potency: > 46 µM (inactive)
[3]
  Potency: > 46 µM (inactive)
[4]
  Potency: inactive
[5]
  Potency: inactive
[6]; at 57.5 µM (top of the series)
  activity change, negative = inhibition: 0.0182% (inactive)
[6]; [20]
  max response: -14.5%
[6]; [21]
  max response: -16.6%
[8]
  Potency: inactive
[9]
  Potency: inactive
[10]
  Potency: inactive

## CC1=C(\C=C/C(C)=C/C=C\C(C)=C\C(=O)O)C(C)(C)CCC1
[11]; at 17.2 µM (top of the series)
  activity change, negative = inhibition: -3.06% (inactive) and -11.4% (inactive)
[11]; at 38 µM (top of the series)
  activity change, negative = inhibition: -26.4% (inactive) and 3.96% (inactive)
[1]
  Potency: inactive and 20 µM (active)
[12]
  activity change, negative = inhibition: 4.1% (inactive)
[2]
  Potency: > 46 µM (inactive) and > 20.6 µM (inactive)
[3]
  Potency: > 46 µM (inactive) and > 20.6 µM (inactive)
[4]
  Potency: inactive
[5]
  Potency: inactive
[13]
  outcome: inactive
[14]
  Potency: inactive
[15]
  Potency: inactive and 2 µM (active)
[16]
  Potency: inactive and 5.01 µM (active) and 12.6 µM (active)
[17]
  Potency: inactive
[18]
  outcome: inactive
[19]
  outcome: inactive
[6]; at 25.7 µM (top of the series)
  activity change, negative = inhibition: 0.599% (inactive) and 0.957% (inactive)
[6]; [20]
  max response: -6.58% and 5.14%
[6]; [21]
  max response: -6.6% and 8.88%
[7]
  Potency: inactive
[8]
  Potency: inactive
[9]
  Potency: inactive
[10]
  Potency: inactive

From PubChem BioAssay (NCATS)
